Data published in PubChem BioAssay (Tox21).
Inconclusive results are not listed. Entries that show only a call come without a potency. A number with no mark means an inactive call. The source made the active and inactive calls. Calls come from the whole dose curve; as a rule, active = well fitted activation curve with a large enough effect in the repeat runs; inconclusive = weak or mixed curves; inactive = flat fitted curve, though single readings scatter.

Experiment: Caspase-3/7 induction in HepG2 cells by small molecules, qHTS assay (AID 1346978); note: nearly all actives have a fitted effect of over 15% in size
Conditions: HepG2 caspase-3/7 activation, Caspase-Glo luminescence, 17 h; series mostly up to 92.4 µM
Text: National Center for Advancing Translational Sciences [NCATS] NIH Chemical Genomics Center [NCGC] U.S. Environmental Protection Agency [EPA] National Institutes of Environmental Health Sciences [NIEHS] National Toxicology Program [NTP] Assay overview: Apoptosis is a process of programmed cell death and plays a central role in the development of multicellular organisms. It is a highly regulated process and induces cell death by activating caspases, which are the members of cysteine aspartic acid-specific protease (caspase) family. Caspases involved in apoptosis are classified by their mechanism of action as initiator caspases (caspase-2, -8, -9 and -10) and executioner caspases (caspase-3, -6, and -7). Inhibition of apoptosis results in number of cancers, autoimmune diseases, inflammatory diseases and viral infection. To identify small molecule compounds that induce apoptosis, a homogeneous, luminescent Caspase-Glo 3/7 assay was used. Wild type HepG2 cells were used to screen Tox21 libraries for identifying caspase-3/7 activity inducers.
Assay Protocol Summary: HepG2 cells were dispensed at 2,000 per well in 5uL of culture medium into white solid bottom 1536-well plates (Corning Life Sciences, Corning, NY) using a Multidrop Combi (Thermo Scientific, Waltham, MA) dispenser. The assay plates were incubated at 37 C and 5% CO2 for 5hr, and then 23nL of compounds dissolved in DMSO and positive control were transferred using a Pintool station (Wako, San Diego, CA). The assay plates were incubated at 37C and 5% CO2 for 17hr. For caspase-3/7 activity read, 4uL of Caspase-Glo 3/7 reagent (Promega Corporation, Madison, WI) was added to each well of the assay plates using Flying Reagent Dispenser (FRD, Aurora Discovery, San Diego, CA) and incubated the assay plates at room temperature for 30min. The luminescence signal was quantified using a ViewLux plate reader (Perkin Elmer, Shelton, CT).
With `Brc1ccccc1` the Potency was “inactive”.
In the case of `O=S1(=O)OC(c2cc(Br)c(O)c(Br)c2)(c2cc(Br)c(O)c(Br)c2)c2ccccc21`, the Potency is reported as “inactive”.
For `C=CCN1CC[C@]23c4c5ccc(O)c4O[C@H]2C(=O)CC[C@@]3(O)[C@H]1C5`, the Potency was “inactive”.
With `CCOc1ccc(C(C)(C)COCc2cccc(Oc3ccccc3)c2)cc1` the Potency was “inactive”.
For `C=CC(=O)OCC(C)O` (stereo not given), the Potency was “inactive”.
With `C=CCCl` the Potency was “inactive”.
For `O=[N+]([O-])c1cc(C(F)(F)F)cc([N+](=O)[O-])c1Cl`, the Potency was “inactive”.
In the case of `ClCCCCBr`, the Potency is reported as “inactive”.
For `c1ccc(CN2CCNCC2)cc1`, the Potency was “inactive”.
In the case of `CCOS(C)(=O)=O`, the Potency is reported as “inactive”.
For `CCOP(=O)(OCC)SCCSCC`, the Potency was “inactive”.
For `O=NN1CCNCC1`, the Potency was “inactive”.
In the case of `N#CCc1ccccc1`, the Potency is reported as “inactive”.
With `O=[N+]([O-])c1ccc(F)c([N+](=O)[O-])c1` the Potency was “inactive”.
For `Cn1sc(Cl)cc1=O`, the Potency was “inactive”.
For `CC(c1ccc(O)cc1)(c1ccc(O)cc1)c1ccc(O)cc1`, the Potency was “inactive”.
In the case of `O=[Se]=O`, the Potency is reported as “inactive”.
With `C[C@]12CC[C@H]3[C@@H](CCC4=CC(=O)CC[C@@H]43)[C@@H]1CC[C@@H]2OC(=O)CCC1CCCCC1` the Potency was “inactive”.
With `CCOC(=O)COc1cc(-c2nn(C)c(OC(F)F)c2Cl)c(F)cc1Cl` the Potency was “inactive”.
For `Nc1ccc([N+](=O)[O-])cc1[N+](=O)[O-]`, the Potency was “inactive”.
For `N#Cc1cc(I)c(O)c(I)c1`, the Potency was “inactive”.
With `C=COC(C)=O` the Potency was “inactive”.
For `COC(N)=O`, the Potency was “inactive”.
For `O=[N+]([O-])c1ccccc1CCl`, the Potency was “inactive”.
With `OC(c1ccc(Cl)cc1)(c1ccc(Cl)cc1)c1cccnc1` the Potency was “inactive”.
In the case of `Nc1ccc(N=Nc2ccc(-c3ccc(N=Nc4c(S(=O)(=O)O)cc5cc(S(=O)(=O)O)c(N=Nc6ccccc6)c(O)c5c4N)cc3)cc2)c(N)c1`, the Potency is reported as “inactive”.
With `CCCCc1c(C)nc(NCC)nc1OS(=O)(=O)N(C)C` the Potency was “inactive”.
With `CCOC(=O)CBr` the Potency was “inactive”.
With `C=CC(C)=O` the Potency was “inactive”.
In the case of `Nc1nc(=S)[nH][nH]1`, the Potency is reported as “inactive”.
For `CCOc1nc(F)cc2nc(S(=O)(=O)Nc3c(Cl)cccc3Cl)nn12`, the Potency was “inactive”.
In the case of `CCCN(CCC)c1c([N+](=O)[O-])cc(S(C)(=O)=O)cc1[N+](=O)[O-]`, the Potency is reported as “inactive”.
With `[CH3][Sn]([CH3])([Cl])[Cl]` the Potency was “inactive”.
`NCC(CC(=O)O)c1ccc(Cl)cc1` (stereo not given) gave a caspase activation of 1.78% [at 0.349 µM].
For `Cl/C=C\Cl`, the Potency was “inactive”.
In the case of `COC(=O)C(C)N(C(=O)Cc1ccccc1)c1c(C)cccc1C` (stereo not given), the Potency is reported as “inactive”.
In the case of `O=C=Nc1ccc(Cl)cc1`, the Potency is reported as “inactive”.
For `COP(=S)(OC)Oc1ccc([N+](=O)[O-])cc1Cl`, the Potency was “inactive”.
In the case of `NS(=O)(=O)C(F)(F)C(F)(F)C(F)(F)C(F)(F)C(F)(F)C(F)(F)C(F)(F)C(F)(F)F`, the Potency is reported as “inactive”.
With `COC(=O)c1cncn1C(C)c1ccccc1` (stereo not given) the Potency was “inactive”.
